Assay outcomes from PubChem.
CYP2C19 activ: activators of human cytochrome P450 2C19; 96,000 tested, under 10 active; P33261; recombinant CYP2C19, luciferin-H EGE luminescence; stronger effect = higher value; 0 = fully inhibited enzyme, 1 = untreated enzyme; AID 1025; activation factor at 5 µM;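 active = activation factor of at least 2 at 5 µM in the primary screen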;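 note: 0 = wells with 2.5 mM tranylcypromine and 1 = vehicle-only wells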
Target sequence (P33261 whole entry, looked up): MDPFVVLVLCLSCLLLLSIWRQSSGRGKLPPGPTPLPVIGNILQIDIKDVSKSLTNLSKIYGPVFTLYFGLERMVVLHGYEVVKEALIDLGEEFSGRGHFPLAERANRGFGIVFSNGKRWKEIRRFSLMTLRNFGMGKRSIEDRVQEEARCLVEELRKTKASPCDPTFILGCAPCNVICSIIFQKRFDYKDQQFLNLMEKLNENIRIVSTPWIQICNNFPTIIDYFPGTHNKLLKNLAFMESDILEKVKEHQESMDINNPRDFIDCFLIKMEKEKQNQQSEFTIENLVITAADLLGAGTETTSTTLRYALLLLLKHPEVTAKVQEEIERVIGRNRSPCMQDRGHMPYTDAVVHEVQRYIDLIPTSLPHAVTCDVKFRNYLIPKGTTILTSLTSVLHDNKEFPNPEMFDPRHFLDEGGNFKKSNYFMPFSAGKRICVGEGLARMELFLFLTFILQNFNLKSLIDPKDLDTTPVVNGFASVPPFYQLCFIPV
CYP2C9 inh: inhibitors of human CYP2C9. P11712. CYP2C9 Supersomes, luciferin-H conversion, luminescence. inhibition, % at 5 µM. hit rate 20% among 96,000;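 active = blocking of liver enzyme CYP2C9 beyond about 50% at 5 µM, limit read from the data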
CYP2C19 inh: inhibitors of human CYP2C19 | P33261 | CYP2C19 Supersomes, luciferin-H EGE luminescence, 30 min | inhibition, % at 5 µM | hit rate 21% among 96,000;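 active = CYP2C19 inhibition above a set limit at 5 µM in the primary screen, cut at about 50% in these data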;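 note: plate controls were negative control wells for no effect and 2.5 mM tranylcypromine positive control for full effect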
CYP2C9 act: CYP2C9 (human) activation; P11712; recombinant CYP2C9, luciferin-H conversion, luminescence; stronger effect = higher value; factor 1 = untreated enzyme, 0 = blocked; activation factor at 5 µM; hit rate 1.4% among 96,000; AID 1024;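 active = activation factor of 2 or more for CYP2C9 at a 5 µM dose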;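 note: 0 = sulfaphenazole-blocked wells and 1 = vehicle-only wells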
PostGolgi yeast: growth inhibition of a yeast mutant, post-Golgi transport screen. hit rate 0.9% among 98,000. AID 739. inhibition, % at 10 µM. post-Golgi transport phenotypic cell assay;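 note: yeast cells grown in 1536-well plates; yeast grown about 18 h at 30C before absorbance read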
PostGolgi ctrl: growth of the yeast control strain, post-Golgi counter-screen. inhibition, % at 10 µM. hit rate 5% among 98,000. efflux-deficient yeast background strain, growth absorbance A615, 16 h. AID 738
Numbers without * were called inactive; x = no result shown. Rows were chosen to be rich in hits. Some 32% of all compounds tested hit in one or more screens of this group. Cut-off read from the data, not from the text of the source, unless noted: active = inhibition above about 30%; inactive = the rest.

SMILES	CYP2C19 activ	CYP2C9 inh	CYP2C19 inh	CYP2C9 act	PostGolgi yeast	PostGolgi ctrl
Cc1ccc(/C=C/C(=O)c2c(C)nc3ccccn23)cc1	0.8	37.2	24.6	0.6	-1.8	33.2*
CCOc1ccccc1NS(=O)(=O)c1ccc(Br)s1	0.1	25.6	94.7*	0.7	-2.1	10.7
O=C(C1CCCN(S(=O)(=O)c2cnc[nH]2)C1)N1CC(=O)N(CCc2ccccc2)C(=O)C1 (stereo not given)	0.9	27.5	12.5	0.7	7.4	8.6
COc1ccc(/C=N/NC(=O)c2cc(-c3ccc(C)cc3C)nc3ccccc23)cc1COC(C)=O	0.5	74.4*	47.4	0.3	6.6	10.5
COc1ccc(Cn2c(=O)[nH]c3cc(C(=O)N4CCN(Cc5ccccc5)CC4)ccc3c2=O)cc1	0.4	75.4*	63.7*	0.2	-1.7	-3.0
O=S(=O)(CCc1nc2ccccc2o1)c1ccc(Cl)c(Cl)c1	0.8	-6.3	22.9	1.1	-5.2	0.9
COCCNC(=O)COc1ccc(Oc2ccccc2)cc1	0.8	7.2	22.0	0.9	5.0	9.2
CCOC(=O)C1=C(c2ccccc2)N=C2SCC(=O)N2C1c1ccc2c(c1)OCO2 (stereo not given)	0.9	-3.7	10.4	1	-4.3	7.9
CCNS(=O)(=O)c1ccc(C(=O)Nc2ccccc2)cc1	1.1	96.9*	-10.8	0	7.9	9.4
COc1ccc(CCNC(=O)C2CCN(S(=O)(=O)N3CCOCC3)CC2)cc1OC	1.1	-12.9	-11.7	1.1	-10.1	1.8
Cc1ccc(CSc2nc3c(c(SCC(=O)O)n2)CCCC3)cc1	1	32.5	-2.6	0.7	17.1	8.8
Cc1ccc(S(=O)(=O)N2CCN(C)CC2)c(C)c1N(C)S(=O)(=O)c1ccc(Cl)cc1	0.3	46.7	67.1*	0.5	6.5	2.7
COc1ccc(N(CC(=O)NCc2cccs2)S(=O)(=O)c2c(C)n[nH]c2C)cc1	0.3	31.8	73.2*	0.7	-1.8	0.0
Cc1ccnc(NC(=O)C2CCC(CNc3c(N4CCCC4)c(=O)c3=O)CC2)c1 (stereo not given)	0.8	16.8	20.4	0.8	4.3	3.0
Cc1ccc(-n2nnnc2SCC(N)=O)c(C)c1	0.9	-5.5	8.0	1.1	4.9	3.9
Cc1cc(OCCCn2ccnc2)cc(C)c1Cl	0	97.4*	100.4*	0	1.8	6.8
O=C(NC(=O)c1cccc(OC(F)(F)C(F)F)c1)OC1CCS(=O)(=O)C1 (stereo not given)	0.9	6.0	6.0	0.9	2.4	0.3
COCCn1c(Cc2ccccc2)nnc1SCC(=O)NC(C)C	1	-16.1	0.2	1.2	-11.9	-4.0
CN(Cc1ccncc1)C1CC(=O)N(c2ccc(Cl)cc2)C1=O (stereo not given)	0	93.5*	98.6*	0.1	-9.8	3.6
O=S(=O)(c1cccc2nsnc12)N1CCOCC1	0.8	-35.7	24.4	1.4	13.5	2.0
CCOC(=O)c1oc2ccc(S(=O)(=O)n3nc(-c4ccc(OC)cc4)cc3N)cc2c1C	1	100.0*	1.9	0	1.9	15.8
CSc1nnc(-c2cccs2)n1-c1ccccc1	0.6	34.2	42.9	0.7	1.6	6.7
Cc1ccc(SC(c2ccccc2)C(Cn2cncn2)C(=O)c2ccccc2)cc1 (stereo not given)	0	100.3*	99.1*	0	4.8	5.1
OCCSc1ncnc2c1oc1ccccc12	0.8	22.5	21.7	0.8	7.7	1.1
COc1ccc(CCNC(=O)CN2C(=O)C3(OCCCO3)c3ccccc32)cc1OC	0.4	22.5	58.8*	0.8	2.8	-2.3
SMILES	CYP2C19 activ	CYP2C9 inh	CYP2C19 inh	CYP2C9 act	PostGolgi yeast	PostGolgi ctrl
CC(=O)Nc1cccc(-c2csc(NCc3ccco3)n2)c1	0.5	39.3	48.2	0.6	8.1	11.2
O=C(Nc1cccc(Cl)c1)OCc1cncs1	0	87.3*	99.2*	0.1	1.8	8.1
O=C1NC(c2ccccc2)=NC1(NS(=O)(=O)c1ccccc1)C(F)(F)F (stereo not given)	1	9.7	2.3	0.9	2.5	1.6
COc1ccc(S(=O)(=O)Cc2ccc(C(=O)N3CCN(C4CCCCC4)CC3)o2)cc1	1	65.7*	1.8	0.3	1.4	-0.8
CN1CCc2c(sc3nc(SCC(N)=O)n(-c4ccccc4)c(=O)c23)C1	0.3	16.0	69.0*	0.8	-1.6	25.0
CCSc1nc(N2CCOCC2)c2c(c1C#N)CCCC2	0.3	90.8*	69.8*	0.1	8.1	40.5*
CC(=O)Nc1cccc(OCC(=O)NS(=O)(=O)c2ccc(C)cc2)c1	1.1	-6.5	-14.1	1.1	5.0	-2.9
CCCCOc1ccc(S(=O)(=O)Nc2cc(OC)ccc2OC)cc1	0.1	74.1*	85.8*	0.3	2.4	51.3*
CCCC(=O)NC(=S)Nc1cccc(Cl)c1N1CCCCC1	0.3	93.1*	69.2*	0.1	-6.1	15.7
Cc1nn(-c2ccccc2)c(C)c1/C=N/NC(=O)c1cc(-c2ccccc2)n[nH]1	0.3	86.1*	69.8*	0.1	-5.6	10.1
CC(=O)Nc1ccc([N+](=O)[O-])cn1	1	-22.9	2.8	1.2	-1.4	-3.4
Cc1nn(CC(O)c2ccccc2)c(C)c1Br (stereo not given)	0.6	-2.4	42.2	1	1.9	9.8
Cn1cc(S(=O)(=O)NCc2ccco2)c(=O)n(C)c1=O	1	-16.5	2.4	1.2	10.3	-4.9
CCCCOC(=O)c1ccc(NS(=O)(=O)c2cc(-c3nnnn3CC)ccc2OC)cc1	0.9	71.2*	12.2	0.3	21.0	10.6
CCOC(=O)c1sc2nc[nH]c(=O)c2c1C	0.9	14.1	13.3	0.9	-2.4	10.6
N#CC1=C(N)C2=C(N3CCCCC3)CCCC2C1(C#N)C#N (stereo not given)	0.9	50.7*	14.4	0.5	11.8	-3.0
O=C(C1CCCCN1S(=O)(=O)c1ccc(F)cc1)N1CCN(c2ccccc2F)CC1 (stereo not given)	0.6	35.5	39.0	0.6	2.2	24.7
CCCNc1c(N)n(-c2ccccc2)c(=O)[nH]c1=O	1.1	-8.6	-5.7	1.1	4.2	11.0
CCOC(=O)c1sc2ncn(CC(=O)N(CC)CC)c(=O)c2c1C	0.9	18.7	10.0	0.8	3.3	6.0
Cc1ccc(C(=O)CC2(O)C(=O)N(CCc3ccccc3)c3ccc(Br)cc32)o1 (stereo not given)	0	93.3*	97.9*	0.1	31.2*	19.1
COc1ccccc1N1CCN(C(=O)COc2ccc(Cl)cc2Br)CC1	0.5	7.9	54.5*	0.9	5.0	68.4*
CCN1CCc2c(C#N)c(N3CCOCC3)nc(N3CCOCC3)c2C1	1	17.8	-3.2	0.8	-3.6	5.3
CN1C2=NCCN2C(=O)c2ccccc21	0.9	-10.3	6.4	1.1	-2.7	-11.6
CCOc1ccc(-n2cc(C(=O)NC(C)C)c3cc(OC)c(OC)cc3c2=O)cc1	1	21.0	3.5	0.8	-4.0	3.9
COc1ccc(S(=O)(=O)NC(CC(=O)NCc2ccco2)C(C)C)cc1 (stereo not given)	0.4	20.2	61.3*	0.8	-0.2	37.9*
